Bioassay records (PubChem)
An excerpt weighted towards active compounds, which were near 1.4% of everything screened.
PV pol inh: poliovirus RNA polymerase inhibition | 150,000 compounds, 0.66% hits | poliovirus polymerase elongation, fluorescence polarization; active compounds read low | AID 588519 | % elongation, % (compound at 16.7 µg/mL) | P03300; in the data active means % elongation below about 90%
Target sequence (P03300 1749-2209 limits assumed): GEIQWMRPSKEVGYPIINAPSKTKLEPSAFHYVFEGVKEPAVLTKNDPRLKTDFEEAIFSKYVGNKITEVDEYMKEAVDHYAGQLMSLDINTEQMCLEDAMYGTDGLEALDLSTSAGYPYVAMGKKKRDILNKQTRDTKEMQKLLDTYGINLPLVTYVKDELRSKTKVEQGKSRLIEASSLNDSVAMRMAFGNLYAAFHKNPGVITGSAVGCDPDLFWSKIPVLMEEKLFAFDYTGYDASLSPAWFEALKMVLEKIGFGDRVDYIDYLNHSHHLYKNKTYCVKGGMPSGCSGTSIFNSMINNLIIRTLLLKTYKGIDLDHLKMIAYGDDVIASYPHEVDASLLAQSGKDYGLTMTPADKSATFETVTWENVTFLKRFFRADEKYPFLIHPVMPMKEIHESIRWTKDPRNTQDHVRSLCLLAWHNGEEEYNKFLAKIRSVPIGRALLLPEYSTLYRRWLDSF
MbtI inh: MbtI salicylate synthase inhibition; purified MbtI enzyme, fluorescence intensity read-out; inhibition, % (concentration not given with the values); 100,000 compounds, 0.89% hits; in the data active means inhibition mostly above about 56%, no sharp cut-off; inactive means mostly below about 77%
Mtb MenB inh: inhibitors of Mycobacterium tuberculosis MenB enzyme; MenB enzyme assay, absorbance read-out; 100,000 compounds, 0.43% hits; inhibition, % (concentration not given with the values); AID 540299; in the data active means inhibition above about 21%, passing the limit was not always enough
An asterisk follows results filed as active; i = inactive; x = no result shown.

SMILES | PV pol inh | MbtI inh | Mtb MenB inh
CC(C)NC(=O)CCCN1C(=O)c2ccccc2C1=O | x | -8 | x
Cc1ccc(CC(=S)N2CCOCC2)cc1 | 96 | 69* | 2
CCOC(=O)c1sc(N(Cc2ccccc2)C(=O)CN2CCN(C(C)=O)CC2)nc1C | 103 | 8 | 8
Cc1nc(-c2cccs2)cs1 | 100 | 1 | x
Cc1ccc(S(=O)(=O)N(CC(=O)O)C2CCCCCC2)cc1 | 96 | -8 | -14
O=C(c1ccc(N2CCCc3ccccc32)s1)N1CCCC1 | 100 | 127 | -23
COc1ccc2nc(C)sc2c1 | 97 | 16 | -16
CC(C)=CC(=O)Nc1nnc(-c2ccccc2)s1 | 101 | 52 | -49
CC1CCC(NC(=O)c2oc(=O)c3ccccc3c2-c2ccccc2)CC1 (stereo not drawn) | 103 | -1 | -19
Cc1ccc(/C=C2/CC(C)C/C(=C\c3ccc(C)o3)C2=O)o1 (stereo not drawn) | 120 | 92* | -48
C=C(C)CN(CC)C(=O)CSc1nc2ncc(Cl)cc2[nH]1 | 88* | 65 | -19
CN(C)S(=O)(=O)c1ccc2c3c(cccc13)C(=O)N2C(=O)c1cccs1 | x | 8 | 4
c1ccc(CN2CCCC(c3ccccc3)C2)cc1 (stereo not drawn) | x | -11 | x
CCc1ccc(NC(=O)NC2CCN(Cc3ccccc3)CC2)cc1 | 103 | -11 | -34
Cc1ccc(S(=O)(=O)N(C)c2nc3ccccc3nc2SCC#N)cc1 | 97 | 98* | -46
CCc1ccc2c(c1)S(=O)(=O)C(C(F)(F)F)CO2 (stereo not drawn) | 84* | x | 4
O=C(CSc1ccc2ccccc2c1)NCCc1ccc(O)c(O)c1 | 100 | 93* | x
COc1ccc(C(=O)CSC2=NCCc3ccccc32)cc1 | 77* | 67* | 6
O=C(CCCSc1cccc[n+]1[O-])c1ccc(F)cc1 | 103 | 99* | -14
COc1ccc(Cn2c(=O)c3ccccc3n3c(-c4ccccc4O)nnc23)cc1 | 106 | -12 | -13
CCOC(=O)c1cc(C(=O)O)nn1C | 101 | -2 | 28*
O=c1[nH]cc(S(=O)(=O)Nc2ccccc2)c(=O)[nH]1 | 96 | 0 | 9
CC(C)N(C(=O)CSc1nc2ccc(S(N)(=O)=O)cc2[nH]1)c1ccccc1 | 104 | 2 | -11
Clc1nc2ccc3nsnc3c2nc1Cl | 42* | 88 | 11
NCC1CCN(Cc2ccccc2)C1 (stereo not drawn) | 103 | 34 | 28*
SMILES | PV pol inh | MbtI inh | Mtb MenB inh
CC(C)Oc1ccccc1CN | 101 | 3 | 32*
O=C(C[n+]1cccc(C(=O)Nc2ccccc2)c1)c1ccc(N2C(=O)c3ccccc3C2=O)cc1 | 102 | 57* | -89
O=C(OCC1CCCO1)c1ccccc1C(F)(F)F (stereo not drawn) | 103 | -2 | x
CCOC(=O)c1c(NC(=O)/C(C#N)=C/c2ccc(OC)cc2)sc2c1CCC2 | 106 | x | x
N[C@@H](Cc1ccc(O)c(O)c1)C(=O)O | 99 | -39 | 0
O=C(COc1ccccc1)Nc1sc2c(c1C(=O)Nc1ccccc1Cl)CCCCC2 | 102 | x | x
CCN(CC)S(=O)(=O)c1cccc(-n2sc3ccccc3c2=O)c1 | 108 | 100* | -19
O=C(COC(=O)Cc1cccs1)NCc1ccc2c(c1)OCO2 | 102 | 9 | -28
CC1=NN(c2ccccc2)C(=O)/C1=N\OCC(=O)N1CCCc2ccccc21 | 105 | 69 | -13
O=C(CCc1nc2cccnc2n1-c1ccccc1)NC1CCCC1 | 100 | -2 | 1
S=C(c1ccc(-c2ccc(Cl)cc2)o1)N1CCOCC1 | 99 | 77* | -30
O=C1C=CC(=O)N1c1ccccc1C(F)(F)F | 101 | 98* | x
Cc1nc2ccccc2c(=O)n1-c1ccc(C(=O)NC2(C)CCS(=O)(=O)C2)cc1 (stereo not drawn) | 102 | -3 | -34
CS(=O)(=O)Nc1ccc(Br)cc1 | 105 | x | -1
COc1ccc(CNCc2ccc(OC)c(C)c2)cc1 | x | -11 | x
CSc1nc(-c2ccco2)nn1S(C)(=O)=O | 100 | 84* | -3
COc1ccc(N2CCOCC2)cc1 | 101 | -48 | 21
COc1ccccc1N1CCN(CCCNC(=O)c2nn(C)c3c2COc2ccccc2-3)CC1 | 103 | -12 | -13
COc1cc2c(cc1OC)C(SC)=NC(C)(C)C2 | 102 | -20 | 19
O=S(=O)(NCC(c1cccs1)S(=O)(=O)c1ccccc1)c1ccc(F)c(C(F)(F)F)c1 (stereo not drawn) | 90 | x | x
O=C(O)c1cccnc1Sc1ccc2c(c1)OCCO2 | 101 | 48 | -9
CCC1CCCCN1S(=O)(=O)c1ccc(S(=O)(=O)n2cnc3cc(C)c(C)cc32)cc1 (stereo not drawn) | 99 | 3 | -51
O=C1OC(c2cccs2)=N/C1=C\c1cccc(F)c1 | 88* | 95 | x
Cc1nnc(SCC(=O)N2CCCC2)s1 | 103 | -3 | -25
O=C(CSc1ncn[nH]1)c1ccc(Cl)cc1 | 101 | 42 | 20
SMILES | PV pol inh | MbtI inh | Mtb MenB inh
COC(=O)/C(C#N)=C\Nc1ccccn1 | 102 | 9 | -6
Cc1ccc(CSc2nc3ccc(C(=O)NCCN4CCOCC4)cc3n2C)cc1 | 103 | 12 | -21
COC(=O)/C=C/S(=O)(=O)c1ccc(Br)cc1 | 104 | 100* | -11
NC(=S)c1sccc1CS(=O)c1ccc(Cl)cc1 (stereo not drawn) | 107 | 59* | 2
Cc1ccc(NC(=O)NC(=O)CSc2nnc(Cc3csc(C)n3)o2)c(C)c1 | 100 | -3 | 10
CNc1c(C(=O)c2ccc(F)cc2)sc(N)c1C#N | 102 | 13 | -33
CCCN=c1ssc(=O)n1CCC | 91 | 67* | 0
O=c1[nH]nc(SCc2cscn2)n1CCc1ccccc1 | 105 | 4 | 4
CN1CCN(C(CNC(=O)Cc2ccc(F)cc2)c2ccc(F)cc2)CC1 (stereo not drawn) | 102 | -4 | -25
Cc1nonc1C(=O)N/N=C/C(C)C | 102 | -7 | 2
NC(=O)Nc1ccc(C(=O)O)cc1 | 102 | x | -14
O=C(O)CCN1Cc2ccccc2C1=O | 96 | x | 7
CC(=O)Oc1ccc(-c2ccc(C(=O)O)cc2)cc1C | 103 | -10 | x
O=C(Sc1ccc(Cl)cc1)c1ccno1 | 96 | 65* | -5
OCCCNc1ncnc2sc(-c3ccccc3)cc12 | 98 | 107 | -20
Cn1c(=O)sn(-c2ccccc2)c1=O | 96 | 100* | 3
CC(C#N)Sc1nnc(-c2ccccc2F)n1CCc1ccccc1 (stereo not drawn) | 99 | 2 | -8
CC(C)N(C(C)C)S(=O)(=O)c1ccc(Oc2ccc3c4c(c(=O)oc3c2)CCC4)nc1 | 103 | -19 | -5
Cc1cc(C)c(O)c(N)c1 | 105 | 101* | 7
O=C(Nc1cc(C(F)(F)F)cc(C(F)(F)F)c1)C(=S)NCCNc1cccc2ccccc12 | 71* | x | -8
CCn1c(SCC(=O)N(C)CC(=O)Nc2ccccc2Cl)nnc1-c1ccco1 | 103 | -22 | 0
O=C1C2C3c4ccccc4C(c4ccccc43)C2C(=O)N1Cc1ccco1 (stereo not drawn) | 101 | -1 | 23*
O=C(/C=c1/[nH]c(=O)/c(=C/c2cccc(C(F)(F)F)c2)s1)c1ccco1 | 115 | -4 | -12
